Measured values from the supplement of paper PMC3545927.
The other results are listed elsewhere or left out. The true hit rate is not given.

Biological target: furin, P09958
Assay: furin cleavage Z-score vs untreated control; higher = more cleavage, active = 3.5 or more, inactive = 1 or less, 8 variable residues between constant flanks
How it was run: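 Magnetic beads held 8-mer peptides by the N-terminus, each fused to a cDNA oligonucleotide, and purified furin was added for 7.5, 15 or 30 min. Released DNA was sequenced after PCR adapter tagging. The cleavage Z-score is the log count relative to furin-free reactions, lowess-adjusted and divided by median absolute deviation.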
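Note: purified furin at 1:10 enzyme:substrate in 50 mM HEPES pH 7.5.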

furin, P09958, sequence (P09958 whole entry): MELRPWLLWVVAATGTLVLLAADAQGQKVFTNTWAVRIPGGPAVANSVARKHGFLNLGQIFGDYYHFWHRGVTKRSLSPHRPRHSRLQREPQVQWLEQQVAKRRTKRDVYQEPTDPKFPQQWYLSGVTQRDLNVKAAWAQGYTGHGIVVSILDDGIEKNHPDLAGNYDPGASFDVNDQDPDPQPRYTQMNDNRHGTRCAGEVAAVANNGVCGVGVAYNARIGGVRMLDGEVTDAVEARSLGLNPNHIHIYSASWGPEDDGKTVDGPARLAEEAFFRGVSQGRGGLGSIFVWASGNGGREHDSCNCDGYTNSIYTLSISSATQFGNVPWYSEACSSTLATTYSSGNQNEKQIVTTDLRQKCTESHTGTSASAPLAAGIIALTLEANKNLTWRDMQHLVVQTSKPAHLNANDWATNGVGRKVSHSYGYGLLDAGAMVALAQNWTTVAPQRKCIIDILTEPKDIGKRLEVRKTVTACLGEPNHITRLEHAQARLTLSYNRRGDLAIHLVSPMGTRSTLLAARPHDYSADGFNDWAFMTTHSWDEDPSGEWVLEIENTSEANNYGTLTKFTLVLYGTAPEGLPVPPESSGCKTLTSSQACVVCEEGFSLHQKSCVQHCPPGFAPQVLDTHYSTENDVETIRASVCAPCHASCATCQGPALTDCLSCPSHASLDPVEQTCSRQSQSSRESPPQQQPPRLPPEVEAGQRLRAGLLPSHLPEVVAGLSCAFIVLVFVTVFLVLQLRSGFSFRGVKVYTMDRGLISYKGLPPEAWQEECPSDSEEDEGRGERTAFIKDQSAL

| Sequence | furin cleavage Z-score (7.5 min) | furin cleavage Z-score (15 min) | furin cleavage Z-score (30 min) |
| --- | --- | --- | --- |
| CAITAEAAGRAGNASASA [HC1251] | 0.707 (inactive) | -1.39 (inactive) | -1.45 (inactive) |
| CARQRREMVAAGNASASA [FS-2589] | 4.84 (active) | 5.77 (active) | 5.19 (active) |
| CARDRRGCFAAGNASASA [FS-2253] | -0.438 (inactive) | -0.0621 (inactive) | 0.916 (inactive) |
| CARQRRPTGPAGNASASA [FS-2511] | -1.58 (inactive) | -0.922 (inactive) | 0.378 (inactive) |
| CARQRRGTGAAGNASASA [FS-2762] | 3.78 (active) | 4.54 (active) | 4.93 (active) |
| CARQRRGCFRAGNASASA [FS-2446] | 1.29 | 2.53 | 4.76 (active) |
| CARQRRGFHHAGNASASA [FS-2365] | 0.595 (inactive) | 4.95 (active) | 6.76 (active) |
| CARQRRLLAAAGNASASA [FS-3042] | -1.14 (inactive) | -0.921 (inactive) | 0.324 (inactive) |
| CANGSWHLNSAGNASASA [HC369] | -0.0133 (inactive) | 2.38 | 0.739 (inactive) |
| CAHREVPCHRAGNASASA [HC2435] | -0.316 (inactive) | 1.36 | 2.65 |
| CAVTKLPLAVAGNASASA [HC1460] | -0.671 (inactive) | -0.455 (inactive) | 0.174 (inactive) |
| CARTPCSGSWAGNASASA [HC1833] | -0.828 (inactive) | -0.942 (inactive) | -0.629 (inactive) |
| CASGGRTKRYAGNASASA [FS-191] | 8.8 (active) | 10.7 (active) | 9.18 (active) |
| CAKYSRSYRYAGNASASA [FS-937] | -0.221 (inactive) | -0.443 (inactive) | 0.667 (inactive) |
| CADQERKARYAGNASASA [FS-758] | -0.446 (inactive) | 0.477 (inactive) | 0.913 (inactive) |
| CASGGPLLCPAGNASASA [HC743] | 0.483 (inactive) | -0.364 (inactive) | -1.12 (inactive) |
| CANKFRTKRYAGNASASA [FS-695] | 9.46 (active) | 8.84 (active) | 7.04 (active) |
| CARVTAILSSAGNASASA [HC1132] | 1.14 | 0.277 (inactive) | -0.773 (inactive) |
| CADFEVVTSTAGNASASA [HC2287] | 0.0621 (inactive) | -1.1 (inactive) | -1.43 (inactive) |
| CARAARSRGAAGNASASA [FS-2324] | -0.759 (inactive) | -0.113 (inactive) | -0.259 (inactive) |
| CASRSRSPRPAGNASASA [FS-1283] | -0.34 (inactive) | 0.132 (inactive) | -0.275 (inactive) |
| CARCPRQVSTAGNASASA [FS-3216] | 4.16 (active) | 3.66 (active) | 6.67 (active) |
| CARAARHVVAAGNASASA [FS-1988] | 0.916 (inactive) | 2.53 | 4.88 (active) |
| CARRSRDVSCAGNASASA [FS-2519] | 4.17 (active) | 5.01 (active) | 5.69 (active) |
| CARGPRAVSTAGNASASA [FS-2334] | 0.54 (inactive) | 0.906 (inactive) | 1.4 |
| CARRSRKVGSAGNASASA [FS-2455] | -0.487 (inactive) | 0.947 (inactive) | 0.792 (inactive) |
| CARRSRSPRTAGNASASA [FS-3069] | 8.32 (active) | 10.6 (active) | 7.67 (active) |
| CARRVRIVSRAGNASASA [FS-1923] | -0.897 (inactive) | 0.174 (inactive) | 1.35 |
| CARRSRSSYTAGNASASA [FS-3070] | -0.67 (inactive) | 0.865 (inactive) | 2.05 |
| CARAARGTIGAGNASASA [FS-2879] | -0.0204 (inactive) | -0.846 (inactive) | 0.286 (inactive) |
